Screening results deposited in PubChem BioAssay by several laboratories.
RmlCD inh mix: RmlC/RmlD inhibition, mixture screen. 110,000 compounds, 0.39% hits. RmlC/RmlD coupled enzyme inhibition, 384-well mixture HTS. inhibition, % at 5.5 µM; in the data active = inhibition above about 30%, passing the limit was not always enough; inconclusive = no clear call, values can overlap the other calls
HIV RNase H inh-1: inhibitors of HIV-1 reverse transcriptase RNase H. RT-RNase H RNA/DNA duplex cleavage, fluorescence. inhibition, % at 10 µM. 65,000 compounds, 1.9% hits; in the data active = inhibition above about 50%
HIV RNase H inh-2: confirmation of HIV-1 reverse transcriptase RNase H inhibitors; shares compounds with HIV RNase H inh-1; Recombinant RT RNase H, fluorescent RNA/DNA duplex cleavage; inhibition, % at 10 µM; 1,000 compounds, 39% hits; in the data active = inhibition above about 48%; inconclusive = no clear call, values can overlap the other calls
Numbers stand for hits; - = inactive; ? = inconclusive; . = no result given. The full list was thinned out, with hits kept by preference.

SMILES | RmlCD inh mix | HIV RNase H inh-1 | HIV RNase H inh-2
NC(=O)CC[C@@H]1NC(=O)[C@@H]2CCCN2C(=O)c2cc([N+](=O)[O-])cc(I)c2NCCC[C@@H](C(N)=O)NC1=O | - | . | .
CCNc1nnc(-c2ccc(C)cc2)o1 | - | - | .
COc1ccc(C2NC(=O)N(CCCC(=O)O)C(C)=C2C(=O)OCc2ccccc2)cc1 (configuration not stated) | - | . | .
CCCCCCn1c(SCC(C)C)nc2c1c(=O)[nH]c(=O)n2C | - | - | .
CCC1CCCCN1CCNC(=O)CCS(=O)(=O)c1ccc(Br)cc1 (configuration not stated) | - | . | .
c1ccc(Cc2nnc3sc(-c4cccnc4)nn23)cc1 | - | - | .
Cc1cc2cc(CN(C(=O)C3CC3)C3CCCC3)c3nnnn3c2cc1C | - | - | .
COC(=O)[C@@]1(Cc2ccc(F)cc2)[C@H]2c3cc(C(=O)N(C)C)n(Cc4c(CO)[nH]cc(C)c4=O)c3C[C@H]2CN1C(=O)c1ccccc1 | - | . | .
CCOC(=O)N1CCC(N2Cc3cccc(C(=O)NCc4ccc(OC)cc4)c3C2=O)CC1 | . | 73 | -
N#Cc1cc2c(nc1SCC(=O)Nc1sc3c(c1C#N)CCC3)CCCCCC2 | - | . | .
CCCCCSc1nc2c(c(=O)[nH]c(=O)n2C)n1CC | - | 73 | -
COc1ccc2c(c1)C(=NN)c1cc(OC)ccc1-2 | - | . | .
COC(=O)c1sccc1NC(=O)CN(C)NS(=O)(=O)c1ccc(F)cc1 | - | . | .
O=C(c1ccco1)N1CCN(C(=O)C2CCCO2)CC1 (configuration not stated) | - | - | .
c1ccc(Cc2nnc3sc(-c4ccncc4)nn23)cc1 | - | 93 | 66
COc1ccc(OC)c(C2C(C(=O)O)c3ccccc3C(=O)N2C)c1 (configuration not stated) | - | 65.2 | -
O=C(c1ccc2c(c1)N(Cc1ccccc1)CCS2)N1CCCCC1 | - | . | .
CCCNC(=O)c1ccccc1NC(=O)c1ccc(CSc2ccccc2)cc1 | - | . | .
O=C(O)C1=C[C@H](c2coc3ccccc3c2=O)C[C@H](OCc2ccc(CO)cc2)O1 | - | . | .
O=C(Nc1ccc2nc(-c3ccco3)c(-c3ccco3)nc2c1)N1CCCCCC1 | - | 97 | 53
C=C1CCN([C@@H](CC(C)C)C(=O)NCc2cc(OC)c(OC)c(OC)c2)S(=O)(=O)c2ccccc21 | - | . | .
COCCn1c(SCCN2CCOCC2)nc2c1c(=O)[nH]c(=O)n2C | - | 88 | 60
CCCn1c(SCC(=O)Nc2ccccc2Oc2ccccc2)n[nH]c1=O | - | . | .
N=C1C(c2nc3ccccc3c(=O)[nH]2)=C(O)CN1CCc1ccccc1 | - | 75 | -
COc1ccc(-n2c(C)cc(C(=O)CSc3nn4c(=O)c(C(C)(C)C)nnc4s3)c2C)cc1 | - | 50 | .
SMILES | RmlCD inh mix | HIV RNase H inh-1 | HIV RNase H inh-2
COc1ccc(N2C(=O)c3ccccc3NC23C(=O)N(C)c2ccccc23)cc1 (configuration not stated) | - | . | .
CC(=O)C1=C(C)N=c2s/c(=C/c3ccc4c(c3)OCO4)c(=O)n2C1c1ccc(N(C)C)cc1 (configuration not stated) | . | - | .
COc1ccc(CCn2c(SCC(=O)Nc3cc(C)on3)nc3ccccc3c2=O)cc1OC | . | - | .
c1coc(-c2nnc3sc(C4CCCCC4)nn23)c1 | - | 75 | ?
COCCn1c(COC)nc2ccccc21 | - | - | .
Cc1sc(-n2c(C)cc(/C=C3\SC(=S)NC3=O)c2C)c(C#N)c1C | - | . | .
Cc1ccsc1/C=c1\sc2ncnn2c1=O | - | - | .
COc1cc(-c2cc(C(=O)O)c3cc4c(cc3n2)OCCO4)cc(OC)c1OC | - | . | .
COc1ccc(C2C(C(C)=O)=C(C)N=c3s/c(=C\c4ccco4)c(=O)n32)c(OC)c1 (configuration not stated) | - | - | .
CCCCOC(=O)c1cccnc1 | - | . | .
CCO[C@H]1OC(C(=O)NCc2nc3ccccc3[nH]2)=C[C@@H](c2ccc3c(c2)OCO3)[C@@H]1CCCO | - | . | .
COc1ccc2c(C)cc(=O)oc2c1C | - | - | .
COC(=O)C1=C(C)N=c2s/c(=C3\C(=O)Nc4ccccc43)c(=O)n2C1c1ccccc1 (configuration not stated) | . | 90 | 70
CCOC(=O)c1cc2sc(C)cc2n1CC(=O)Nc1ccc2c(c1)OCCO2 | - | 58 | ?
COc1cc(NC(=O)c2ccco2)c(OC)cc1NC(=O)c1cc(OC)c(OC)c(OC)c1 | - | - | .
CCOc1ccccc1NC(=O)N1CCC(NC(=O)c2cccc(C)c2)CC1 | - | 76.9 | -
CCn1c(Cc2ccccc2)nnc1SCC(=O)Nc1nc(C)cs1 | - | . | .
c1csc(-c2nn3c(Cn4nnc5ccccc54)nnc3s2)c1 | - | - | .
CCc1ccc(NC(=O)CCNS(=O)(=O)c2cccc3nsnc23)cc1 | - | . | .
C=CCn1c(Cc2c[nH]c3ccccc23)nnc1SCC(=O)NCc1ccccc1 | - | . | .
C=C1[C@@H](OC(C)=O)CC[C@]2(C)[C@@H]1C[C@@H]1C[C@H](OC(C)=O)C(C)=C([C@@H](OC(C)=O)[C@@H]2OC(C)=O)C1(C)C | - | . | .
OCCn1c(CSc2nnc(-c3ccco3)n2-c2ccccc2)nc2ccc(Cl)cc21 | - | 80 | -
COc1ccc(-n2nc(C(=O)N3CCC(C#N)CC3)c3c4ccccc4n(C)c3c2=O)cc1 | - | - | .
CN(Cc1ccccc1)C1CC(=O)N(c2ccc(C(=O)O)cc2)C1=O (configuration not stated) | - | 77.2 | -
CCC(CC)C(=O)Nc1cccc(C(=O)c2ccccc2)c1 | - | . | .
SMILES | RmlCD inh mix | HIV RNase H inh-1 | HIV RNase H inh-2
C=CCSC(=C(C#N)C#N)c1cc2c([nH]1)CCCC2 | - | . | .
C=CCn1c(=O)[nH]c2cc(C(=O)N3CCN(c4cc(C)ccc4C)CC3)ccc2c1=O | . | 80 | -
O=c1oc2cc(O)ccc2c2ccccc12 | - | . | .
CN(C(=O)COC(=O)c1ccc2c(c1)NC(=O)CS2)C1CCS(=O)(=O)C1 (configuration not stated) | - | . | .
CCO[C@H]1OC(C(=O)NC2CC2)=C[C@@H](c2csc3ccccc23)[C@@H]1CCCO | - | . | .
O=C(O)CCc1ccc(-c2cccs2)o1 | - | 89 | -
OCC[C@@H]1C[C@H](O)[C@@H](O)[C@@]2(CCCCO2)O1 | - | . | .
c1coc(-c2nc3ccccc3nc2-c2ccco2)c1 | - | 67 | -
CC(C)c1ccc2oc(-c3ccc(NC(=O)c4ncn[nH]4)cc3)nc2c1 | - | 74 | 58
C=CCc1c(C)[nH]c(=S)c(C#N)c1C | - | 77 | 59
C[C@H]1CC[C@@]2(O[C@H](CCO)C[C@H](O)[C@H]2O)O1 | - | . | .
COCCNC(=O)C1Nc2ccc(C(F)(F)F)cc2C2C=CCC12 (configuration not stated) | - | . | .
COC(=O)C1=C(C)N(CCCCCC(=O)O)C(=O)NC1c1ccccc1 (configuration not stated) | - | . | .
CC(C)(C)OC(=O)NCCCC1=CC2=CC(=O)C(C)(OC(=O)C3CCCC3)C(=O)C2=CO1 (configuration not stated) | - | . | .
N#Cc1cc2c(nc1SCC(=O)N1CCOCC1)CCCCC2 | - | . | .
COc1ccc(NC(=O)c2cc(-c3cc(C)ccc3O)n[nH]2)cc1Cl | - | 50.7 | -
Cc1ccc(N=C2C(=S)N(c3ccc(C)cc3)C(=N)N2/N=C/c2ccc(Cl)cc2)cc1 | - | . | .
